# Reference: PubChem BioAssay AID1347147 (National Center for Advancing Translational Sciences (NCATS), 2019)
# Records with an inconclusive call do not appear. A call without a number means that no potency is given here. Calls of active or inactive are those of the source. Calls come from the whole dose curve; as a rule, active = well fitted inhibition curve with a large enough effect; inconclusive = small, poorly fitted or top-dose-only effect; inactive = no such curve, though single readings can be large or run the other way.
# Biological target: N-terminal Xaa-Pro-Lys N-methyltransferase 1 (Homo sapiens) (UniProt Q9BV86)
# Assay: qHTS Assay for Inhibitors of N-terminal methyltransferase 1 (NTMT1): MTaseGlo Confirmatory Screen, Round 2
# Conditions: NTMT1 enzyme, MTase-Glo SAH luminescence; series mostly up to 57.4 µM
# From the text: Assay Submitter (PI): Rong Huang Ph.D, Purdue University, West Lafayette, IN 47907
# The N-terminal methytransferase 1 is the first methyltransferase that methylates protein alpha-N-amines and plays an important role in regulating cell mitosis, chromatin interactions and DNA repair. It is observed to be over-expressed in various cancer patient tissues like malignant melanoma and colorectal cancer tissues. Knockdown of NTMT1 in cancer cells causes cell mitotic defects and enhances sensitivity to DNA damaging chemotherapeutics. […] These critical cellular processes in which NTMT1 is implicated, coupled with emerging links to cellular dysfunction, strengthen the inference that NTMT1 is a compelling novel anticancer target. Progress have been made in understanding the molecular properties of NTMT1 and the biological consequences of protein alpha-N-terminal methylation, but there are no specific small molecule probes available for NTMT1 to fully characterize its MTase activity. To address this unmet need, a panel of assay is created and established to enable quantitative high-throughput screening (qHTS) for novel, potent, and selective small molecule NTMT1 inhibitors. Two orthogonal qHTS that use different reagents (ThioGlo vs. MTaseGlo) are developed for primary robotic screening against the NCATS chemical library of more than 400,000 small molecules. Identified inhibitors are reacquired, validated, and further characterized.
# MTaseGlo Assay is a luminescence screen that measure the activity of methyltransferases based on the reaction product S-adenosyl homocysteine (SAH). The substrate SAM is converted to SAH upon enzyme activation. MTase-Glo reagent and detection solution convert SAH to ATP and measure the light from the luciferase reaction.
# Early Translation Branch (ETB)
# National Center for Advancing Translational Sciences (NCATS)
# National Institute of Health (NIH)
# NTMT1 enzyme, substrate SPKRIA, control peptide RCC1-6 is provided by the Huang laboratory.
# In brief, 3 µL of enzyme mixture (final concentrations of 125 nM and 100 µM for NTMT1 and SAM, respectively) into all wells of a 1,536-well solid-bottom white plate (Greiner Bio One, Monroe, NC). 23 nL of DMSO or Ac-RCC1-10 (final concentration range 234 nM to 143 microM) was transferred via Wako Pin-tool (Wako Automation, Richmond, VA) and incubated (RT) for ~15 minutes. Next, 1 µL of substrate (final concentration 1 µM) or buffer was dispensed, and the reaction proceeded for 30 minutes (RT, protected from light) followed by a 1 microL addition of [5X] MTase-Glo Reagent(R). Samples were incubated (RT, protected from light) for 30 minutes to allow for SAH to be converted to ADP, followed by a 5 microL addition of [1X] MTase-Glo Detection Solution(R) to allow for ADP to be converted to ATP, which was then detected with a luciferase reaction. Samples were centrifuged for 15 seconds at 1,000 RPM's, followed by a RT incubation for 30 minutes. Plates were then read using Luminescence optics on a ViewLux detector. Data were normalized to no-enzyme (0% activity) and no-inhibitor (DMSO; 100%) controls, and the resulting percent inhibition data were fitted to a 4-parameter Hill equation using Graphpad Prism.
# Potency is the fitted concentration of half-maximal effect.
# Chain of N-terminal Xaa-Pro-Lys N-methyltransferase 1 (Homo sapiens) (Q9BV86 whole entry, looked up): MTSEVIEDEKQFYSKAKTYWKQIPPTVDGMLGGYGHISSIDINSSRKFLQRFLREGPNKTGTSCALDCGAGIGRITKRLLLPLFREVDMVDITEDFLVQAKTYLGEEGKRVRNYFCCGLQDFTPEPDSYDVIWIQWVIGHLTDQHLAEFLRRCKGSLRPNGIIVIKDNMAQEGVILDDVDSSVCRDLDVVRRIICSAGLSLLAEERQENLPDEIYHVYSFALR
row,Structure (SMILES),Potency
1,COc1ccc2c(c[n+](C)c3c4cc5c(cc4ccc23)OCO5)c1OC,inactive
2,CNCCc1c[nH]c2ccc(O)cc12,inactive
3,CN(N=O)c1cc(O)ccc1O,inactive
4,NC(N)=Nc1ccc2[nH]c3c(c2c1)C[C@@]1(O)[C@H]2Cc4ccc(O)c5c4[C@@]1(CCN2CC1CC1)[C@H]3O5,25.1 µM (active)
5,NCC(O)c1cc(O)c(O)cc1F (stereo not drawn),inactive
6,CC(=O)c1c(O)c(C)c(O)c(Cc2c(O)c3c(c(C(=O)/C=C/c4ccccc4)c2O)OC(C)(C)C=C3)c1O,inactive
7,CC(N)[C@H](O)c1ccc(O)c(O)c1 (stereo partly drawn),inactive
8,CC(C)=CCOc1c2occc2cc2ccc(=O)oc12,inactive
9,Clc1ccc(N2CC3CCC(C2)N3)nn1,inactive
10,N#CC(C#N)=Cc1ccc(O)c(O)c1,inactive
11,NC(Cc1cc(O)c(O)cc1O)C(=O)O (stereo not drawn),15.8 µM (active)
12,CCn1cnc2c(Nc3cccc(Cl)c3)nc(N[C@@H]3CCCC[C@@H]3N)nc21,11.2 µM (active)
13,O=S1(=O)N(CCN2CC=C(c3c[nH]c4cc(F)ccc34)CC2)c2cccc3c2N1CCC3,inactive
14,NC(=O)CI,8.91 µM (active)
15,O=[N+]([O-])c1cc(O)c(O)c([N+](=O)[O-])c1,inactive
16,CCCN(CCC)[C@H]1CCc2c(F)ccc(O)c2C1,inactive
17,O=C1CC[C@@]2(O)C3Cc4ccc(O)c5c4C2(CCN3CC2CC2)[C@H]1O5 (stereo partly drawn),inactive
18,O=[N+]([O-])/C=C/c1ccc2c(c1)OCO2,inactive
19,O=[N+]([O-])c1ccc2nc(N3CCNCC3)ccc2c1,inactive
20,COC[C@H]1OC(=O)c2coc3c2[C@@]1(C)C1=C(C3=O)C2CCC(=O)[C@@]2(C)C[C@H]1OC(C)=O (stereo partly drawn),inactive
21,CC(N)Cc1c[nH]c2ccc(O)cc12 (stereo not drawn),inactive
22,N#C/C(=C/c1ccc(O)c(O)c1)C(N)=S,inactive
23,c1ccc(CCCN2CCN(CCOC(c3ccccc3)c3ccccc3)CC2)cc1,inactive
